# Screens as filed in PubChem.
# Rows were chosen to be rich in hits. Some 6.3% of all compounds tested hit in one or more screens of this group.
# Spn MK inh: S. pneumoniae mevalonate kinase inhibition; purified MK, PK/LDH-coupled NADH absorbance 340 nm; inhibition, % at 10 µM; 65,000 compounds, 0.48% hits; AID 555;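 active = ranked among the strongest by inhibition in the single 10 µM screen, a fixed top-ranked set picked for dose follow-up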
# NADH enzymes: blocks coupling enzymes of NAD/NADH assays; coupled PK/LDH NADH assays, four targets; IC50, µM (highest dose often 10 µM), inactives show at the top dose inhibition; 65,000 compounds, 0.02% hits; AID 774;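 active = single-dose screening hits from any of four coupled enzyme assays that gave an IC50 when retested across doses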;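 note: the DPM-DC format reads NADH fluorescence rather than 340 nm absorbance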
# PMK inhibit: S. pneumoniae PMK inhibition | purified PMK, PK/LDH-coupled NADH absorbance 340 nm | inhibition, % at 10 µM | 65,000 compounds, 0.49% hits | AID 539;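 active = top-ranked compounds by inhibition in the single 10 µM screen, taking a fixed number of the strongest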;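 note: 0% = full reaction with DMSO carrier and 100% = background rate without enzyme reaction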
# Spn DPM-DC inh: blocks S. pneumoniae diphosphomevalonate decarboxylase; purified DPM-DC, PK/LDH coupled NADH fluorescence; calls only at 10 µM; 65,000 compounds, 0.49% hits; AID 556;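 active = the 320 compounds with the highest percent inhibition in the single-dose primary screen, excluding strongly autofluorescent ones, cut at about 32% in these data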;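 note: kinetic rate of NADH fluorescence loss reporting ADP formed by the decarboxylase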
# Fluor 339 460: intrinsic fluorescence of library compounds, ex339/em460 – biochemical, MLSMR library, data from DPM-DC assay, artefact control, profiling panel; compound autofluorescence, ex339/em460 nm, NADH buffer; stronger effect = higher value; 1 = no-compound wells, NADH background; fluorescence fold increase at 10 µM; 65,000 compounds, 5.5% hits; AID 709;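 active = at 10 µM, mean starting fluorescence two-fold or more over control wells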;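 note: signal is the first read of a kinetic run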
# Abs 340nm: compounds absorbing at 340 nm; compound absorbance at 340 nm, fold over control; fold change at 10 µM; 65,000 tested, under 10 active; AID 708;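 active = at 10 µM dose, initial 340 nm absorbance at least 2 fold that of control wells; inactive = change under 2 fold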;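 note: initial absorbance extrapolated from kinetic A340 decline of NADH oxidation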
# An asterisk follows results filed as active; i = inactive; nt = not tested or not shown; + = active, no number.
SMILES,Spn MK inh,NADH enzymes,PMK inhibit,Spn DPM-DC inh,Fluor 339 460,Abs 340nm
O=C(Nc1ccc2nn(-c3ccccc3)nc2c1)c1ccc(Br)o1,6,9%,18,+,1.8,1
Cc1ccc(-c2nc(NC(=O)CSc3nnc(C)s3)ns2)cc1,3,3%,7,i,1.1,1
O=c1oc(-c2ccccc2)nc2c1cnn2-c1ccccc1,6,5%,0,i,1.1,1.1
COCCCNc1oc(-c2ccccc2F)nc1C#N,4,2%,0,nt,2.1*,1.1
Cc1ccc(N2CC(C(=O)Nc3ccc(N(C)C)cc3)CC2=O)cc1C (stereo not given),3,3%,6,i,1.1,1
CC1CCc2nn(CC(=O)NCc3ccc4c(c3)OCO4)cc2C1 (stereo not given),17,4%,10,i,1,0.99
Cc1nc(N)c(C#N)c(-c2ccccc2)c1C,7,3%,0,i,1.3,1.1
O=C(CCc1nc2ccccc2c(=O)[nH]1)OCC(=O)N1CCN(S(=O)(=O)c2ccccc2)CC1,0,9%,28*,i,1.1,1
O=C(C1=C(O)C(=O)N(CCN2CCOCC2)C1c1ccccn1)c1cccs1 (stereo not given),0,0%,0,i,1.1,1.1
COc1ccc(-c2cc(C(F)F)n3ncc(C(=O)N4CCN5CCCC5C4)c3n2)cc1 (stereo not given),13,9%,5,nt,3.6*,1.1
CC(=O)C(C)Oc1ccc2c3c(c(=O)oc2c1)CCCCC3 (stereo not given),0,5%,9,nt,3.7*,1.2
Cc1cc(N2CCN(C)CC2)nc2ccc(NC(=O)CCC(=O)NCCC3=CCCCC3)cc12,3,11%,11,i,3.8*,1.1
O=C(Nc1ccc(NC(=O)C2CC2)nc1)c1ccncc1,10,7%,11,i,0.99,1
CC(=O)Nc1ccc(CN2CCN(c3cccc(C(F)(F)F)c3)CC2)cc1,43*,15%,3,i,1.1,1.1
COc1ccc2[nH]c(=O)c(CNC3CCCCC3)cc2c1,7,3%,7,nt,2.7*,1
COc1cccc2[nH]c3c(N4CCC(C)CC4)ncnc3c12,0,3%,6,nt,3.7*,1.1
Clc1ccccc1-c1nnc2sc(-c3ccc4c(c3)OCO4)nn12,20,17%,11,i,2.6*,1
COC(=O)c1cc2c(s1)-c1ccccc1OC2,6,9%,11,nt,2.1*,1.1
Cc1csc(NC(=O)c2sc3nc(-c4cccs4)ccc3c2N)n1,1,2%,0,nt,2.4*,1.1
CCCCCn1c(CN2CCN(C)CC2)nc2c1c(=O)n(C)c(=O)n2C,4,2%,1,i,1,0.98
CCOc1ccc2nc(NCCNC(=O)Nc3ccccc3)c(C#N)cc2c1,8,10%,14,i,1.7,1
COc1ccccc1-c1c(C)c(C)nc(N)c1C#N,8,9%,8,i,2.4*,1.1
CCC(C)NC(=O)CCC(=O)Nc1ccc2nc(N3CCOCC3)cc(C)c2c1 (stereo not given),0,4%,8,nt,5*,1.1
COC(=O)c1ccccc1NC(=O)c1ccc2c(c1)C(=O)N(Cc1ccco1)C2=O,4,19%,11,+,3.1*,1.1
Cc1cccc2cc(C#N)c(NCCNS(=O)(=O)c3ccc4c(c3)OCCO4)nc12,4,8%,10,i,2.1*,1
SMILES,Spn MK inh,NADH enzymes,PMK inhibit,Spn DPM-DC inh,Fluor 339 460,Abs 340nm
O=C(Nc1ccc2oc(=O)ccc2c1)c1ccco1,0,12%,12,i,2.8*,1.1
COc1ccc(NC(=O)c2nnn(Cc3ccc(SC)cc3)c2N)c(OC)c1,11,29%,0,+,1.5,1.1
Cn1ncc2c(Nc3ccc(-c4ccccc4)cc3)ncnc21,0,16%,13,+,3.1*,1.1
CCOc1cc2[nH]c(=O)n(CCCCC(=O)NC3CCCCC3)c(=O)c2cc1OCC,3,5%,2,i,2.5*,1.1
CCc1ccc(NC(=O)CS(=O)CC(=O)NC(C)CCc2ccco2)cc1 (stereo not given),3,3%,4,i,1,0.95
CCOC(=O)c1[nH]c2cc3c(cc2c1NC(=O)CN1CCCCC1C)OCO3 (stereo not given),6,6%,6,nt,2.3*,1.1
COc1cc(NC(=O)c2cc(CC(C)C)on2)c(OC)cc1Cl,57*,7%,2,i,1.1,1
O=C(O)CCc1ccc(-c2ccc(Cl)cc2)n1CC(=O)O,3,2%,2,i,1.1,1
Cc1ccc(-n2ncc3c(=O)n(CC(=O)Nc4cccc(Cl)c4)cnc32)cc1C,3,4%,9,i,2.7*,0.98
COCCCNc1oc(COc2ccc(Cl)cc2Cl)nc1C#N,7,4%,6,i,1.4,0.98
Cc1ccc(C)c2[nH]c(=O)c(C(c3nnnn3Cc3ccco3)N3CCc4ccccc4C3)cc12 (stereo not given),8,5%,8,i,1.3,1
Cc1ccc(-n2c(CSc3nc(C)cc(C)n3)nnc2SCC(=O)NCc2ccco2)cc1,4,11%,26*,i,1.1,0.96
O=C(Nc1ccon1)c1ccc(S(=O)(=O)N2CCCCCC2)cc1,10,4%,1,i,1,1.1
CC(C)(C)n1nnnc1C(c1cc2cc3c(cc2[nH]c1=O)OCCO3)N1CCSCC1 (stereo not given),0,0%,0,nt,3.3*,1.1
Cc1cccn2c(=O)c3cc(C(=O)NCc4cccnc4)c(=N)n(C)c3nc12,3,9%,9,i,1.9,1
O=C(O)CNC1=NCCCCC1,4,5%,12,i,1.1,1
N#Cc1c(/N=C/c2ccco2)sc2c1CCCCC2,9,3%,0,i,1.1,1
COC(=O)c1cc(-c2ccccc2)sc1NC(=O)c1cc(C)on1,12,4%,4,nt,2.5*,1
CCCn1c(=NC(=O)c2ccc3c(c2)OCO3)c(C#N)cc2c(=O)n3cccc(C)c3nc21,7,7%,13,i,1.4,1
CCOC(=O)c1oc2nc(C(C)C)c3c(c2c1N)CC(C)(C)OC3,4,8%,11,nt,3.8*,1.1
CC(O)c1nc2ccc(Cc3ccc4nc(C(C)O)[nH]c4c3)cc2[nH]1 (stereo not given),6,7%,16,i,1.1,0.99
CC(C)c1nc2oc3c(NCC4CCCO4)ncnc3c2c2c1COC(C)(C)C2 (stereo not given),9,11%,12,nt,3.8*,1
CCN(CC)CCNC(=O)CCn1c(=S)[nH]c2cc3c(cc2c1=O)OCO3,1,2%,7,i,1,1
N#Cc1ccc(-c2ccco2)nc1SCc1ccccc1,9,4%,3,i,2.1*,1.1
Nc1c(S(=O)(=O)c2cccs2)c2nc3ccccc3nc2n1Cc1cccs1,4,8%,12,nt,3.9*,1.1
Cn1c(=N)c(S(=O)(=O)c2ccccc2)cc2c(=O)n3ccccc3nc21,3,4%,13,nt,2.8*,1
c1coc(-c2nnc(-c3ccc4c(c3)OCO4)o2)c1,8,4%,0,nt,2.2*,1.1
CCOC(=O)N1CCC(n2c(SCC(=O)Nc3nccs3)nc3ccsc3c2=O)CC1,2,4%,11,i,1.1,1
Cc1[nH]c2ccccc2c1C1(O)C(=O)N(Cc2ccc3c(c2)OCO3)c2ccccc21 (stereo not given),1,3%,7,i,1.1,1
Cc1cc(NCCN2CCOCC2)n2c(nc3ccccc32)c1C#N,15,11%,7,nt,3.7*,1.1
